PubChem BioAssay AID777 (Sanford-Burnham Center for Chemical Genomics, 2007)
Hit rate of the full screen: of about 96,000 compounds, about 19,000 (20%) were called active. Only a sample is shown. A number with no mark means an inactive call.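 The calls were made as follows: active = blocking of liver enzyme CYP2C9 beyond about 50% at 5 µM (limit read from the data); inactive = the rest.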

biological target: Cytochrome P450 2C9 (Homo sapiens) (UniProt P11712); experiment: blockers of cytochrome P450 2C9 activity – biochemical, luminescence, ADME assay, primary screen (AID 777); conditions: CYP2C9 Supersomes, luciferin-H conversion, at 5 µM, hits give high values
Sequence (P11712 whole entry, looked up): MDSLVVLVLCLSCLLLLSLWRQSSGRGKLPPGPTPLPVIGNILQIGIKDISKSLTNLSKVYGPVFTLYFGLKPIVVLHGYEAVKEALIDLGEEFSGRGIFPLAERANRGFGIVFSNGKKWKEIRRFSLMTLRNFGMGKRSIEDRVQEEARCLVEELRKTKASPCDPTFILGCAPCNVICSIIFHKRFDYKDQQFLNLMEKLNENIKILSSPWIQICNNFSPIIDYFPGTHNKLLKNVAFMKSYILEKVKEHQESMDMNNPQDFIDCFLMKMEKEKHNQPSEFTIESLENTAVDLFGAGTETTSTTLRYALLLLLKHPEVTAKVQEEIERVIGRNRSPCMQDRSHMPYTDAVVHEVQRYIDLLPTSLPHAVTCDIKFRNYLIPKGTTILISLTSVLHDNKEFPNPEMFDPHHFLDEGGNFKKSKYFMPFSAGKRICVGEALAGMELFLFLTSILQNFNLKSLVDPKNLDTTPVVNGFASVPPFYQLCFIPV

Row | SMILES | inhibition
1 | CC(C)(C)n1nc2c(c1NC(=O)c1ccc(S(=O)(=O)N3CCCC3)cc1)CS(=O)C2 (configuration not stated) | 4.2%
2 | COc1ccc(-c2cc3n(n2)CCc2nc4ccccc4n2-3)cc1 | -8.6%
3 | COc1ccc(NC(=O)Cn2c(-c3ccc(OC)cc3)cn(-c3ccc(C)cc3)c2=O)cc1 | 10%
4 | CC1=C(C(=O)Nc2ccccc2)C(c2cccs2)C(C#N)=C(SCC#N)N1 (configuration not stated) | 87.5% (active)
5 | Cc1csc(NC(=O)CN2CCCCCC2)n1 | 0.6%
6 | CCCNC(=O)c1c(N)n(-c2ccc(S(N)(=O)=O)cc2)c2nc3ccccc3nc12 | -2.9%
7 | Cc1ccc(N2CCN(C3=NC(=O)/C(=C\c4cccs4)S3)CC2)cc1 | -127%
8 | Cc1ccc(-c2ccc(=O)n(CC(=O)NCCCN3CCCCC3)n2)cc1 | 14%
9 | O=C(Nc1ccon1)c1sc2ccccc2c1Cl | -23.1%
10 | COc1cc2[nH]c(=S)n(CCN3CCCCC3C)c(=O)c2cc1OC (configuration not stated) | 23.6%
11 | O=C(COC(=O)c1ccc2c(c1)OCCO2)NCc1ccccc1 | -9.3%
12 | Cc1ccc(CNC(=O)CN2CCN(Cc3ccc(Cl)cc3)C2=O)cc1 | 17.5%
13 | Nc1c(C(=O)NCc2ccccc2)nnn1Cc1cccc(Cl)c1 | 19.3%
14 | CCCc1nc2ccccc2c(=O)n1NC(=O)c1c(O)c2ccccc2[nH]c1=O | 60.6% (active)
15 | CCOC(=O)CC1C(=O)NCCN1C(=O)COc1ccc(Br)cc1C (configuration not stated) | -12%
16 | Cc1ccc(C)c(NC(=O)C2Cc3ccccc3CN2C(=O)OCc2ccccc2)c1 (configuration not stated) | 65% (active)
17 | COc1ccc(-c2noc(CN(C)S(=O)(=O)c3ccc(C)cc3)n2)cc1 | 18.8%
18 | COc1ccc(NC(=O)c2sccc2SCC#N)cc1 | 10.4%
19 | CCOC(=O)C1CCc2nc3ccccc3c(=O)n21 (configuration not stated) | 3.3%
20 | O=C(NC1CCCCC1)C1CC(=O)N(CCc2ccccc2)C1 (configuration not stated) | -4.8%
21 | CCCCn1c(CN2CCN(CCO)CC2)nc2ccccc21 | 1.5%
22 | COc1ccc2c(c1OC)C(=O)c1ccccc1C2=O | 21.6%
23 | COc1ccc2c(c1OC)C(=O)OC2c1c(O)nc(SC)n(-c2ccccc2)c1=O (configuration not stated) | -12.4%
24 | CCOc1ccccc1C1CC(c2ccccc2)Nc2nc(N)nn21 (configuration not stated) | 12.8%
25 | Cc1ccc(-n2nc3ccc(NC(=O)/C=C/c4ccco4)cc3n2)cc1C | 34.5%
26 | O=S(N1CCCCCC1)C12CC3CC(CC(C3)C1)C2 (configuration not stated) | 9.9%

Row | SMILES | inhibition
27 | O=C(CSc1ccc(/C=N/NC(=O)c2cccc(F)c2)o1)Nc1ccccc1 | 80.3% (active)
28 | CCOC(=O)Cc1csc(NC(=O)C(C)(C)C)n1 | 30.2%
29 | CCOc1ccc(OCC)c(-c2c(=O)n(OCc3ccc(Cl)cc3)c3ccccc3[n+]2[O-])c1 | 49.9%
30 | CCOC(=O)Nc1ccc2c(c1)N(C(=O)CN1CCN3CCCC3C1)c1ccccc1CC2 (configuration not stated) | 0.1%
31 | CC(=O)Nc1cccc(/C(C)=N/NC(=O)c2ccccc2Cl)c1 | 0.2%
32 | O=C(Nc1ccc(S(=O)(=O)N2CCCC2)cc1Cl)C1=COCCO1 | 19.8%
33 | CC1=NN(Cc2ccccc2)C(=O)/C1=C/c1ccc(N(C)C)cc1 | 14.4%
34 | CN(C)C(CNC(=O)CCCOc1ccccc1)c1ccco1 (configuration not stated) | 51.7% (active)
35 | Cc1nnc(NC(=O)Cn2c(=O)sc3ccccc32)s1 | 67.6% (active)
36 | COC(=O)CNS(=O)(=O)c1ccc(OC)cc1 | -0.5%
37 | Cc1ccc(S(=O)(=O)N2CCC(C(=O)N[C@@H](C)C(=O)NCCc3ccccc3)CC2)cc1 | -25.2%
38 | CCCC(=O)N1c2ccccc2NC2=C(C(=O)CCC2)C1c1ccc(F)cc1 (configuration not stated) | 8.5%
39 | COc1ccc2nc(NC3=NCN(CC4CCCO4)CN3)nc(C)c2c1 (configuration not stated) | 1.3%
40 | N#CCCN(CCC#N)c1nnc(-c2ccccc2)s1 | 2.8%
41 | CSCc1cc(N2CCOCC2)nc(SCc2ccc(Cl)cc2Cl)n1 | 57.5% (active)
42 | O=C1CSC(c2cccc(F)c2)N1c1ccc(O)cc1 (configuration not stated) | 32.7%
43 | COc1ccccc1NC(=O)C1=C(C)NC2=C(C(=O)CCC2)C1c1ccc(C)o1 (configuration not stated) | 10.7%
44 | Cc1cc([N+](=O)[O-])c(N2CCC[C@@H]2C(=O)O)c([N+](=O)[O-])c1 | 5.1%
45 | COc1ccccc1N1CCN(Cc2nnnn2CCc2ccccc2)CC1 | 75% (active)
46 | O=C(Nc1ccc(Cl)cc1)c1cc2nc(C3CC3)cc(C(F)(F)F)n2n1 | -1.8%
47 | CCCCn1c(CCCNC(=O)CC)nc2ccccc21 | -16.5%
48 | CC(C)Oc1ccc(C(=O)NC(C)(C)CO)cc1 | 15%
49 | CCOC(=O)c1ccc(COC(=O)c2cc(=O)[nH]c3ccccc23)o1 | -27.9%
50 | O=C(Nc1ccccc1)N(Cc1cccnc1)Cc1ccco1 | 35.5%
51 | Cc1ccc(OCCCC(=O)Nc2ccc(N3CCOCC3)cc2)cc1 | 15.2%
52 | COc1ccc(CCNS(=O)(=O)c2ccc(F)cc2)cc1OC | 76.6% (active)

Row | SMILES | inhibition
53 | Cc1cccc(C(=O)Nc2nnc(Cc3c[nH]c4ccccc34)s2)c1 | -4.3%
54 | O=C(Cc1ccc(-n2c(=O)c3sccc3n(Cc3ccc(F)cc3)c2=O)cc1)NCc1ccco1 | 69.5% (active)
55 | COc1ccccc1NC(=O)CSc1nc2sc(C)c(C)c2c(=O)n1Cc1ccco1 | 93.8% (active)
56 | CC12CCC(C(=O)N(CCC#N)CCC#N)(CC1=O)C2(C)C (configuration not stated) | -10.7%
57 | Cc1ccc(S(=O)(=O)n2nc(OC(=O)C(C)(C)C)cc2N)cc1 | 50.4% (active)
58 | O=C(c1ccc(S(=O)(=O)N2CCOCC2)cc1)N1CCN(c2ccccc2)CC1 | -4.5%
59 | CCc1cc(Br)ccc1NC(=O)C1CCCO1 (configuration not stated) | -2.1%
60 | CN=C1SC(C(=O)O)CC(=O)N1C (configuration not stated) | -6.4%
61 | N#CC1=C(N)C(C#N)(C#N)[C@H](c2ccsc2)[C@H]2COCC=C12 | 61.4% (active)
62 | CCOC(=O)CSc1nnc(NC(=O)c2cccc(S(=O)(=O)N3CCCC3)c2)s1 | 14.4%
63 | O=C(Nc1ccccc1)c1ccccc1NC(=O)C(F)(F)F | 74.8% (active)
64 | COc1ccc(/C=C2\CCCC3C2=NN(C(=O)c2scnc2C)C3c2ccc(OC)cc2)cc1 (configuration not stated) | 83.4% (active)
65 | CCc1cc(=O)oc2cc(C)cc(OC(C)C(=O)O)c12 (configuration not stated) | -7.1%
66 | CCCn1c(SCC(=O)Nc2c(C)cccc2C)nnc1C(C)C | 4.1%
67 | CN(C)c1cc(N)c2ccccc2n1 (tested in a mixture with another compound) | -21.6%
68 | O=C(COc1ncnc2c(Cl)cc(Cl)cc12)N1CCN(S(=O)(=O)c2ccccc2)CC1 | -7.6%
69 | CCOC(=O)N1CCN(CC(=O)c2ccc3c(c2)CCN3)CC1 | -1.9%
70 | O=C1CSC(c2cccc(F)c2)N1c1ccccc1F (configuration not stated) | 3%
71 | Cc1nc2c(-c3ccc(F)cc3)c(C)nn2c(C)c1CCC(=O)N1CCN(c2ccccn2)CC1 | 13.1%
72 | Cc1cc(Cl)c(S(=O)(=O)NCC2CCCO2)cc1OCC(N)=O (configuration not stated) | -10.7%
73 | CC/C(=N\O)C(C)(C)/[N+]([O-])=C/c1ccc(Br)cc1 | 0.5%
74 | COc1ccccc1-c1nnc(SCC(=O)Nc2ccccc2)o1 | -62.2%
75 | COc1ccc(OC)c(C(=O)c2ccc(C(=O)O)cc2)c1 | 9.5%
76 | COCCn1c(=O)[nH]c2cc(C(=O)NCc3cccnc3)ccc2c1=O | -1.7%
77 | O=C1NC(c2cc3c(cc2Cl)OCO3)Oc2ccccc21 (configuration not stated) | 26.5%
78 | O=c1[nH]nc(CSCc2ccccc2Cl)[nH]1 | -20.8%

Row | SMILES | inhibition
79 | O=C1N=C(N2CCCC2)S/C1=C\c1cccc(Br)c1 | -42.1%
80 | c1ccc2c(CSCc3nc4ccccc4[nH]3)cccc2c1 | 85.1% (active)
81 | C/C(N)=C(\C#N)C(=O)NCCc1ccccn1 | -7.1%
82 | CN1C(=O)c2ccccc2C(C(=O)NCCCN2CCCC2)C1c1c[nH]c2ccccc12 (configuration not stated) | 4.5%
83 | O=C(CCc1ccccc1)Nc1ccc(NC(=O)C2CC2)nc1 | 25.9%
84 | COc1ccc(N(CC(=O)NC2CCCCC2)S(=O)(=O)c2c(C)[nH]c(=O)[nH]c2=O)cc1 | 33.9%
85 | c1ccc(Cc2nn3c(Cn4cnc5ccccc54)nnc3s2)cc1 | 24.4%
86 | CC1(C)Cc2c(C#N)c(SCc3nc4ccccc4[nH]3)nc(N3CCOCC3)c2CO1 | 96.2% (active)
87 | Cc1nn(-c2ccccc2)c2[nH]c(C(F)(F)F)cc(=O)c12 | 46.9%
88 | CCC(C)NC(=O)c1cc(Cl)ccc1OC (configuration not stated) | -166%
89 | COC(=O)c1nc(NC(=O)c2ccc(Cl)cc2)n[nH]1 | 7.9%
90 | CCOC(=O)c1sc(N(Cc2ccccc2)C(=O)CN2C(=O)CN(C)C2=O)nc1C | 57.9% (active)
91 | CCOC(=O)c1cc(NC(=O)c2cccnc2)cc(C(=O)OCC)c1 | 37.8%
92 | O=C(NCc1ccccn1)Nc1ccc(F)cc1 | 2.9%
93 | COc1cccc(C(=O)NNC(=O)c2ccccc2Br)c1 | -182%
94 | Cc1ccc(CNC(=O)C2CC(c3ccccc3[N+](=O)[O-])=NO2)o1 (configuration not stated) | -18.8%
95 | CCOc1ccc(CN2CCCN(C)CC2)cc1 | -7.8%
96 | CCOC(=O)C1CCN(C(=O)Nc2ccc(Cl)cc2)CC1 | 53.3% (active)
97 | O=C(c1ccco1)N1CCN=C1SCc1cccc(Cl)c1 | 34.4%
98 | COc1ccc(/C=C(/NC(=O)c2ccc(C)cc2)c2nc3ccccc3[nH]2)cc1OC | 69.5% (active)
99 | COCc1cc(C)nc2sc(C(=O)NC3CCCCC3)c(N)c12 | 4.7%
100 | CCOc1ccc(-c2nnn(CC(=O)N3CCN(c4ccc(OC)cc4)CC3)n2)cc1OCC | 1.7%
101 | CN(C)c1cc[n+](Cc2ccccc2)cc1 | 2.2%
102 | O=C(CN1C(=O)NC(Cc2ccccc2)(Cc2ccccc2)C1=O)NCC1CCCCC1 | 55% (active)
